# Many of the other results were omitted from the sample, so hits are more common in it than they were.
# GBA mod: Glucocerebrosidase. purified enzyme, resorufin glucoside fluorescence (screen aimed at inhibitors), 20 min. 48,000 compounds, 1.1% hits. AID 360, 2006. Lysosomal acid glucosylceramidase (Homo sapiens), P04062. Potency, µM; in the data active = potency below about 15 µM;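 note: the screen sought inhibitors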
# Target sequence (P04062 whole entry, looked up): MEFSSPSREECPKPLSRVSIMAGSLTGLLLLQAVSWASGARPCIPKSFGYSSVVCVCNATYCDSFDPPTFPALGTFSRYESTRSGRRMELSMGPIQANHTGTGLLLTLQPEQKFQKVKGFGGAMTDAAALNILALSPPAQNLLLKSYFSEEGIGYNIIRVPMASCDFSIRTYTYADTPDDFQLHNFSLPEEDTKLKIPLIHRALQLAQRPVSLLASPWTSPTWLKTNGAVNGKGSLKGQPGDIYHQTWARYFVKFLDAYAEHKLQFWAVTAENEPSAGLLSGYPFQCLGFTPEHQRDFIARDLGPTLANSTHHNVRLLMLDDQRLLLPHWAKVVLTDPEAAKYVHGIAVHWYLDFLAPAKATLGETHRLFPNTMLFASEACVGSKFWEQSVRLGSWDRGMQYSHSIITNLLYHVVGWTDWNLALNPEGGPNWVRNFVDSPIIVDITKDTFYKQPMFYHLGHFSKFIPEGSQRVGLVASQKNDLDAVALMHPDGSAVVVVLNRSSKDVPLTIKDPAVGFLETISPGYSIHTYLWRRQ
#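 Wild-type enzyme at 0.2 nM final in 50mM citric acid/KH2PO4, 10mM sodium taurocholate, 0.01% tween-20, pH 5.9, with resorufin beta-D-glucopyranoside at 30 uM final. Compounds titrated, 20 min at RT, red fluorescence read; AC50 from titration.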
# An asterisk follows results filed as active; i = inactive. Potency is the fitted concentration of half-maximal effect.
SMILES,GBA mod
CCCCNC(=O)CCC(=O)Nc1ccc2nc(N3CCOCC3)cc(C)c2c1,3.8*
Cc1ccc(C(C)NC(=O)c2c(C)noc2C)cc1C (centres undefined),>77
Cc1nnc(NC(=O)c2ccccc2Br)s1,3.9*
COc1cc(C2C3CN(C)CC=C3C(C#N)=C(N)C2(C#N)C#N)ccc1OC(C)C (centres undefined),>77
Cc1ccc(-c2nnn(CC(=O)N(c3cccc(O)c3)C(C(=O)NC(C)(C)C)c3cccs3)n2)o1 (centres undefined),>77
O=C(CSc1nnnn1C1CCCCC1)NCCc1ccccc1,>77
CC1CCN(CCCNC(=O)Cc2c(C(=O)O)n(C)c3ccccc23)CC1,>77
CN(C)CCCN1C(=O)C(O)=C(C(=O)c2cccs2)C1c1ccccn1 (centres undefined),>77
CCOC(=O)c1cnc(SCC(=O)Nc2nc(C)c(C)s2)nc1N,>77
CCOc1ccccc1NC(=O)CSc1nnc2c(CC)c(C)nc(N)n12,>77
COc1ccc(CCNC(=O)CSc2nnc(-c3cccc(C)c3)o2)cc1OC,>77
COc1ccc(OCc2nnc(SC(C)C(=O)Nc3nccs3)n2-c2ccccc2)cc1 (centres undefined),>77
Cc1nnc(NC(=O)CCCN2C(=O)c3ccccc3C2=O)s1,>77
Nc1cc(C(=O)N2CCCC2)cc(C(=O)N2CCCC2)c1,>77
CCOC(=O)N1CCC(NC(=O)Cn2ncn3c(cc4sc(CC)cc43)c2=O)CC1,>77
OCCNc1nc(N2CCN(Cc3ccccc3)CC2)nc2ccccc12,13*
CCSc1nnc(NC(=O)c2cc(C)oc2C)s1,11*
Cc1ccc2nc(NCCO)nc(-c3ccccc3)c2c1,>77
CC1(C(=O)N(c2ccccc2)C(C(=O)NC2CCCC2)c2ccccn2)CC(=O)N=C2C=CC=CN21 (centres undefined),>77
CC(C)(C)C1CCc2[nH]nc(C(=O)O)c2C1 (centres undefined),>77
Cc1cccc(N2CCN(C(=O)n3ccnc3)CC2)c1C,>77
COc1ccc(N2CCN(Cc3cc(=O)oc4ccc(Cl)cc34)CC2)cc1,>77
N#CC1=C(N)C(C#N)(C#N)[C@H](c2ccncc2)[C@H]2CC3(CC=C12)OCCO3,>77
COCCCNC(=O)CCC(=O)Nc1ccc2nc(N3CCOCC3)cc(C)c2c1,6.8*
COC(=O)c1ccc(CSc2nc3c(c(=O)n2-c2ccc(Br)cc2)SCC3)o1,4.9*
SMILES,GBA mod
CCOC(=O)C1=C(CSc2n[nH]c(N)n2)NC(=O)NC1C (centres undefined),>77
CCOC(=O)C1=C(C)NC(SCC(=O)OC)=C(C#N)C1c1ccc(C(=O)OC)cc1 (centres undefined),>77
CC12CCC(C(=O)N3CCN(Cc4ccccc4)CC3)(OC1=O)C2(C)C (centres undefined),>77
Cc1nc2cc(N3CCOCC3)c(NC(=O)C3CC3)cc2c(=O)n1Cc1ccccc1,>77
O=C(Nc1ccc(N2CCOCC2)cc1)C1CC1,>77
Cc1onc(-c2ccccc2Cl)c1C(=O)Nc1cccc(-c2cn3cccnc3n2)c1,11*
CCC(=O)c1cn(CC(=O)NCc2cccnc2)c2ccccc12,>77
COc1ccc(C(=O)Nc2ccc(OC)c(OC)c2)cc1,>77
COc1ccc(OC)c(C2C(C(=O)N(C)C)=C(C)Nc3nc4ccccc4n32)c1 (centres undefined),>77
COc1ccccc1NC(=O)C1=C(C)NC(SCC(=O)c2ccccc2)=C(C#N)C1c1ccco1 (centres undefined),>77
CCSc1nnc(NC(=O)c2cccc(OCc3c(C)noc3C)c2)s1,i
Cc1cc(C(=O)CSc2nnc(Cc3ccccc3)o2)c(C)n1Cc1ccc2c(c1)OCO2,4*
C=COCCNC(=O)C1CC(=O)N(c2ccc(C)cc2)C1 (centres undefined),>77
Cc1ccc(-c2ccc(=O)n(CCC(=O)NCCN3CCCCC3C)n2)cc1 (centres undefined),>77
Cn1c(=O)n(CCN2CCOCC2)c(=O)c2c1nc1n2CCN1c1ccccc1,>77
c1nc(NCCN2CCOCC2)c2c3c(sc2n1)CCCCC3,7.5*
CC(=O)c1sc2nc(-c3cccs3)cc(C(F)(F)F)c2c1N,14*
O=C(COc1ccccc1)n1nc(-c2ccc(Cl)cc2)nc1NCc1ccco1,>77
Cn1c(=O)[nH]c(=O)c2c1nc1n2CCCN1CCc1ccccc1,>77
CCCCn1nnc(NC(=O)CC23CC4CC(CC(C4)C2)C3)n1,>77
O=C(CSc1nc2c(c(=O)n1-c1ccc(Cl)cc1)SCC2)N1CCCC1,>77
O=C1CN(C(=O)COC(=O)CCC(=O)c2ccc3c(c2)OCCO3)c2ccccc2N1,>77
O=C(NCCc1ccccc1)c1ccc(=O)oc1,>77
COc1ccc(-c2nc(N3CCOCC3)nc3nn4c(C)c(CCC(=O)O)c(C)nc4c23)cc1,>77
CC(=O)c1sc(NC(=O)c2ccc(Cn3cc(Br)cn3)o2)nc1C,>77
SMILES,GBA mod
Cc1cccc(N(CC(=O)NC2CCCCC2)C(=O)CCC(=O)Nc2cc(C)ccn2)c1,>77
O=C1CN2C(=Nc3ccc(Cl)cc3C2c2ccccc2)CN1 (centres undefined),1.3*
Cc1cc(C(=O)CSc2nc3ccccc3c(=O)n2C)c(C)n1Cc1ccc2c(c1)OCO2,>77
Cc1nnc2sc(-c3cc4ccccc4o3)nn12,>77
CC(C)(C)OC(=O)N1CCN(c2ccc(NC(=O)c3cc4ccccc4oc3=O)cc2)CC1,>77
Cc1ccc(NC(=O)CS(=O)CC(=O)Nc2ccc(N3CCOCC3)cc2)cc1Cl (centres undefined),>77
Cc1ccc(C)c(C(C)NC(=O)C2C3CCC(O3)C2C(=O)O)c1 (centres undefined),>77
Cc1csc(NC(=O)c2sc3nc(-c4cccs4)ccc3c2N)n1,>77
C=CCn1c(C)cc(C(=O)CSc2nc3ccccc3o2)c1C,>77
Cc1ccccc1-c1noc(-c2ccccc2C(=O)N2CCCC2)n1,>77
C=CCn1c(SCC(=O)/C(C#N)=C(\C)N)nnc1C1CCCCC1,>77
CC(=O)N1CCN(c2nc3cc4c(cc3nc2NS(=O)(=O)c2ccccc2)OCCO4)CC1,>77
CCn1c2ccccc2c2nnc(SCc3cc(=O)n4ccsc4n3)nc21,>77
CCOC(=O)c1oc2ccccc2c1NC(=O)c1cccc(OC)c1OC,>77
Cc1ccc(CNc2ccc(O)cc2)cc1,i
c1nc(N2CCOCC2)c2c3c(sc2n1)CCCC3,>77
Cc1noc(C)c1S(=O)(=O)Nc1ccc(C(=O)NC2CCCCC2)cc1,4.1*
COc1cc(C)c(S(=O)(=O)NCc2cccs2)cc1C,>77
O=C(NCCc1ccccc1)c1noc2c1CCc1ccccc1-2,>77
C=CCNc1nc(N2CCCC2)nc2ccccc12,11*
O=C(NCC1CCCO1)c1ccc2c(=O)n(CCc3ccccc3)c(=O)[nH]c2c1 (centres undefined),>77
C=C(C)CSc1nc(N)c(C#N)c(-c2ccc(C)cc2)c1C#N,>77
O=C(CN(Cc1ccc(F)cc1)C(=O)Cn1nnc2ccccc21)NCC1CCCO1 (centres undefined),>77
CC(=O)Nc1cccc(-c2nc3ccccc3c(=O)o2)c1,>77
Cc1cc(N2CCOCC2)nc2ccc(NC(=O)C3CCC(C)CC3)cc12 (centres undefined),0.061*
SMILES,GBA mod
COc1ccc(C(=O)n2ccc(C)n2)cc1Br,>77
CCc1nn2c(=O)cc(CSc3nc4sc5c(c4c(=O)n3C)CCCC5)nc2s1,>77
Cc1nnc(NC(=O)CSc2ccccn2)s1,>77
COCCN1Cc2cccc(C(=O)Nc3cccc(C)c3C)c2C1=O,>77
Cc1ccc(C)c(OCCCC(=O)Nc2ccc(N3CCOCC3)cc2)c1,>77
Cc1cccn2c(=O)c3cc(C(=O)N4CCc5ccccc54)n(C)c3nc12,>77
